According to PubChem BioAssay (Tox21):
Inconclusive results are not listed. Calls of active or inactive are those of the source. Unless noted, calls come from the whole dose curve; as a rule, active = well fitted curve in the direction sought with a large enough effect in the repeat runs; inconclusive = weak or mixed curves; inactive = no such curve, though single readings can be large; an effect the other way counts as inactive or inconclusive.

How the values were obtained:
[1] = qHTS assay for small molecule agonists of the p53 signaling pathway (AID 651631; calls by dose curve; note: nearly all actives have a fitted effect of over 15% in size)
How it was run: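 HCT-116 p53RE-bla reporter line, 16 h compound treatment at 37 °C, then fluorescence after 2 h with B/G FRET substrate.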

[2] = qHTS assay for small molecule agonists of the p53 signaling pathway - cell viability (AID 651633; calls by dose curve;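 note: p53RE-bla HCT reporter cells with a stable beta-lactamase p53 reporter; series mostly up to about 83 µM; nearly all actives have a fitted effect of over 30% in size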)
How it was run: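 p53RE-bla cells, seeded at 4,000 per well and rested 5 h at 37 C/5% CO2, received compounds in DMSO for 16 h at 37 C. CellTiter-Glo was then added, and luminescence was read after 30 min at room temperature to gauge cytotoxicity.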

[3] = qHTS assay for small molecules that induce genotoxicity in human embryonic kidney cells expressing luciferase-tagged ATAD5 - cell viability (AID 651634; calls by dose curve; note: nearly all actives have a fitted effect of over 25% in size)
How it was run: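 Cells (HEK293T, luciferase-tagged ATAD5) are seeded at 2,000 per well, dosed with compound or DMSO vehicle, and incubated 15.5 hr at 37C and 5% CO2. CellTiter-Fluor is added for 30 min before fluorescence is measured.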

[4] = qHTS assay for small molecule disruptors of the mitochondrial membrane potential - cell viability (AID 720634; calls by dose curve;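 note: human HepG2 liver cancer cells; series mostly up to about 83 µM; nearly all actives have a fitted effect of over 20% in size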)
How it was run: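 Cytotoxicity was measured by ATP quantitation in HepG2 wells that had first been treated with compound for 1 hr and stained with m-MPI dye; CellTiter-Glo incubation was 30 min at room temperature.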

[5] = qHTS assay to test for compound auto fluorescence at 535 nm (green) in HepG2 cells (AID 720675)
[6] = qHTS assay to test for compound auto fluorescence at 460 nm (blue) in HEK293 cells (AID 720678)
How it was run: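 Blue-channel (Ex/Em 405/460 nm) intensity measured in HEK293 cultures after overnight compound exposure at 37C; signal expressed relative to triamterene. Cells plated 2,000 per well in 10% dialyzed FBS medium and allowed 4-5 hr to attach.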

[7] = qHTS assay to test for compound auto fluorescence at 590 nm (red) in HEK293 cells (AID 720679)
How it was run: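 Red-channel autofluorescence (Ex/Em 540/590 nm; Rose Bengal sodium reference) was measured after overnight 37C, 5% CO2 exposure of attached HEK293 cells, 2,000 per well in medium with 10% dialyzed FBS.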

[8] = qHTS assay to test for compound auto fluorescence at 535 nm (green) in HEK293 cells (AID 720680)
[9] = qHTS assay to test for compound auto fluorescence at 460 nm (blue) in HEK293 cell free culture (AID 720681)
How it was run: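 Test compounds were pinned into cell-free culture medium (DMEM with 10% FBS) and fluorescence was read directly at Ex/Em 405/460 nm. Signals were expressed as fluorescence equivalents of triamterene, with DMSO vehicle as control.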

[10] = qHTS assay to test for compound auto fluorescence at 535 nm (green) in HEK293 cell free culture (AID 720682)
How it was run: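 Steps: dispense DMEM/10% FBS into empty wells; pin in compound or DMSO; measure fluorescence at 485/535 nm. Values are fluorescein equivalents.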

[11] = qHTS assay to test for compound auto fluorescence at 590 nm (red) in HEK293 cell free culture (AID 720683)
How it was run: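 Tox21 10K library compounds were pinned into cell-free DMEM with 10% FBS and fluorescence was read at excitation 540 nm. Activity is expressed as Rose Bengal sodium equivalency.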

[12] = qHTS assay to test for compound auto fluorescence at 590 nm (red) in HepG2 cell free culture (AID 720684)
How it was run: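 Readout: intrinsic compound fluorescence at 590 nm emission after 540 nm excitation, scaled to Rose Bengal sodium. Matrix was cell-free MEM with 10% FBS; DMSO vehicle wells served as control.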

[13] = qHTS assay to test for compound auto fluorescence at 460 nm (blue) in HepG2 cell free culture (AID 720685)
How it was run: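 Cell-free plates of MEM plus 10% FBS received 23 nL compound or DMSO vehicle; blue-channel (405/460 nm) intensity scored against triamterene as reference fluorophore.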

[14] = qHTS assay to test for compound auto fluorescence at 535 nm (green) in HepG2 cell free culture (AID 720686)
[15] = qHTS assay to test for compound auto fluorescence at 460 nm (blue) in HepG2 cells (AID 720687)
How it was run: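 Cells (2,000/well in MEM with 10% FBS) attached overnight at 37 C, then were exposed to compound or DMSO for 1 hr at 37 C, 5% CO2. Fluorescence read at Ex/Em 405/460 nm, expressed as triamterene-equivalent signal.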

[16] = qHTS assay for small molecules that induce genotoxicity in human embryonic kidney cells expressing luciferase-tagged ATAD5 (AID 651632); note: nearly all actives have a fitted effect of over 15% in size
How it was run: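 Cells were seeded at 2,000 per well, dosed with compound, and incubated 16 hr at 37C in 5% CO2. Luciferase activity was then quantified after a 30 min room-temperature incubation with Amplite.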

[17] = qHTS assay for small molecule disruptors of the mitochondrial membrane potential (AID 720635)
How it was run: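 HepG2 cells (2,000/well) attached overnight at 37C, then took compound for 1 hr at 37C, 5% CO2. Mito-MPS dye was added for 30 min; fluorescence was read at 490/535 nm (monomers) and 540/590 nm (aggregates).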

[18] = qHTS assay to test for compound auto fluorescence at 590 nm (red) in HepG2 cells (AID 720674)
How it was run: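 Intrinsic compound fluorescence in the red window (Ex/Em 540/590 nm) is measured in attached HepG2 cells exposed for 1 hr, DMSO vehicle as baseline, benchmarked to Rose Bengal sodium.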

[19] = molecular target: Glucocorticoid receptor (Homo sapiens) (UniProt P04150); test: qHTS assay to identify small molecule antagonists of the glucocorticoid receptor (GR) signaling pathway (AID 720692; active = well fitted inhibition curve with a large enough effect in the signal ratio in the repeat runs, not every such curve was filed as active; the % refers to the signal ratio)
How it was run: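 Antagonism was scored as loss of dexamethasone-driven (5 nM final) reporter signal in HeLa cells bearing a glucocorticoid response element–beta-lactamase construct, after 18 h compound exposure at 37 C and 2 h FRET substrate loading.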

[20] = molecular target: Glucocorticoid receptor (Homo sapiens) (UniProt P04150); test: qHTS assay to identify small molecule agonists of the glucocorticoid receptor (GR) signaling pathway (AID 720691; active = well fitted activation curve with a large enough effect in the signal ratio in the repeat runs, not every such curve was filed as active; the % refers to the signal ratio)
How it was run: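 Steps: seed GR-bla HeLa cells, incubate 4 h at 37 C/5% CO2; pin-transfer DMSO-dissolved compounds; incubate 18 h at 37 C; add LiveBLAzer B/G FRET substrate; after 2 h at room temperature, measure fluorescence.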
% is set by controls: 0 for no effect and ±100 for the full control effect.

Chain of Glucocorticoid receptor (Homo sapiens) (P04150 whole entry, looked up): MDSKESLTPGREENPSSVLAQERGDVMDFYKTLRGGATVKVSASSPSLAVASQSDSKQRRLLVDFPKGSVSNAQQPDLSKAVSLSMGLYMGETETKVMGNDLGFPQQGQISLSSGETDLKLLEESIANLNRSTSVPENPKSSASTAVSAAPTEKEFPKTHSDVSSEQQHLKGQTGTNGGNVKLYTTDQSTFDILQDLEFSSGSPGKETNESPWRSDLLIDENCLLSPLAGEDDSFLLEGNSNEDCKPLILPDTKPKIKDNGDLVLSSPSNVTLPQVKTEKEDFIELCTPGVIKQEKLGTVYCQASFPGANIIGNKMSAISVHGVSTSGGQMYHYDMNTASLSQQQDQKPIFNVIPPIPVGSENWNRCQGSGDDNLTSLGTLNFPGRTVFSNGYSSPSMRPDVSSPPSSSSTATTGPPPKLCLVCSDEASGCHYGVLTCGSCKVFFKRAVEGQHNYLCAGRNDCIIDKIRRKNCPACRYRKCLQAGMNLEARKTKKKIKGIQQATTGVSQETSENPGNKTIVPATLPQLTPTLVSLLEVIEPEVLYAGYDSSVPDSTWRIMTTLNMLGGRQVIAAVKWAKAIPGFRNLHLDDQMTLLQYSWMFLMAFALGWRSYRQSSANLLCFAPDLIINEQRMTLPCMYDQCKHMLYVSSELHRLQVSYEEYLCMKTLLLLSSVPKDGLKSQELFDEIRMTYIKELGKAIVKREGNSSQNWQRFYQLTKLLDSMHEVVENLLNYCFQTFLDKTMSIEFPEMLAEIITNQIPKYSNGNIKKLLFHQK

CC(=O)Oc1ccc(C(C)=O)cc1
inactive: Potency [1] | outcome [2] | outcome [3] | outcome [4] | outcome [5] | outcome [6] | outcome [7] | outcome [8] | outcome [9] | outcome [10] | outcome [11] | outcome [12] | outcome [13] | outcome [14] | outcome [15]

CC(C)OCCO
inactive: Potency [16] | outcome [2] | outcome [3] | outcome [4] | Potency [17] | outcome [18] | outcome [5] | outcome [6] | outcome [7] | outcome [9] | outcome [10] | outcome [11] | outcome [12] | outcome [13] | outcome [14] | outcome [19]

CCCCCCCCS(=O)(=O)O
inactive: Potency [16] | outcome [2] | outcome [3] | outcome [4] | Potency [17] | outcome [18] | outcome [5] | outcome [6] | outcome [7] | outcome [8] | outcome [9] | outcome [10] | outcome [11] | outcome [12] | outcome [13] | outcome [14] | outcome [15]

C=CC(=O)CC
inactive: Potency [1] | outcome [2] | outcome [3] | outcome [4] | outcome [18] | outcome [5] | outcome [6] | outcome [7] | outcome [9] | outcome [10] | outcome [11] | outcome [12] | outcome [13] | outcome [14] | outcome [15]

Cc1ccc(S(=O)(=O)NC(=O)NN2CC3CCCC3C2)cc1 (configuration not stated)
inactive: Potency [1] | outcome [2] | outcome [3] | outcome [4] | fluorescence, relative to Rose Bengal [18] 0.0207% [at 18.6 µM] | fluorescence, % of fluorescein control [5] 0.0063% [at 18.6 µM] | fluorescence, % of triamterene [6] -0.0452% [at 18.6 µM] | fluorescence, % of fluorescent control [7] -0.0362% [at 18.6 µM] | activity change [10] -0.0097% [at 18.6 µM] | fluorescence, % of fluorescent control [11] 0.167% [at 18.6 µM] | fluorescence, % of Rose Bengal [12] 0.0439% [at 18.6 µM] | fluorescence, % of fluorescent control [13] -0.0187% [at 18.6 µM] | fluorescence, % of fluorescein control [14] -0.0072% [at 18.6 µM] | fluorescence, % of fluorescent control [15] -0.0447% [at 18.6 µM]

CC(C)(C)c1ccc(N)cc1
inactive: Potency [16] | outcome [2] | outcome [3] | outcome [4] | outcome [18] | outcome [5] | outcome [6] | outcome [7] | outcome [8] | outcome [9] | outcome [10] | outcome [11] | outcome [12] | outcome [13] | outcome [14] | outcome [15] | Potency [20]

COc1cc(NS(=O)(=O)c2ccc(N)cc2)ncn1
inactive: Potency [16] | outcome [2] | outcome [3] | outcome [4] | fluorescence, relative to Rose Bengal [18] -0.434% [at 18.6 µM] | fluorescence, % of fluorescein control [5] 0.0032% [at 18.6 µM] | fluorescence, % of triamterene [6] -0.148% [at 18.6 µM] | fluorescence, % of fluorescent control [7] 0.185% [at 18.6 µM] | fluorescence, % of fluorescein [8] 0.0387% [at 18.6 µM] | fluorescence, % of fluorescent control [9] 0.0083% [at 18.6 µM] | activity change [10] 0.0071% [at 18.6 µM] | fluorescence, % of fluorescent control [11] -0.0018% [at 18.6 µM] | fluorescence, % of Rose Bengal [12] 0.116% [at 18.6 µM] | fluorescence, % of fluorescent control [13] 0.0187% [at 18.6 µM] | fluorescence, % of fluorescein control [14] 0.0114% [at 18.6 µM] | fluorescence, % of fluorescent control [15] -0.0071% [at 18.6 µM] | Potency [20] | outcome [19]
